# FBW7 activator: activators of human E3 ligase FBW7. AlphaScreen FBW7–phospho-cyclin E peptide binding, activator screen. Q969H0. hit rate 0.13% among 650,000. normalized activity (activation), % at 26.1 µM. AID 1259310; in the data active means normalized activity above about 1.9%;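 further: purified mutant Fbw7 with reduced substrate affinity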
# Target sequence (Q969H0 whole entry, looked up): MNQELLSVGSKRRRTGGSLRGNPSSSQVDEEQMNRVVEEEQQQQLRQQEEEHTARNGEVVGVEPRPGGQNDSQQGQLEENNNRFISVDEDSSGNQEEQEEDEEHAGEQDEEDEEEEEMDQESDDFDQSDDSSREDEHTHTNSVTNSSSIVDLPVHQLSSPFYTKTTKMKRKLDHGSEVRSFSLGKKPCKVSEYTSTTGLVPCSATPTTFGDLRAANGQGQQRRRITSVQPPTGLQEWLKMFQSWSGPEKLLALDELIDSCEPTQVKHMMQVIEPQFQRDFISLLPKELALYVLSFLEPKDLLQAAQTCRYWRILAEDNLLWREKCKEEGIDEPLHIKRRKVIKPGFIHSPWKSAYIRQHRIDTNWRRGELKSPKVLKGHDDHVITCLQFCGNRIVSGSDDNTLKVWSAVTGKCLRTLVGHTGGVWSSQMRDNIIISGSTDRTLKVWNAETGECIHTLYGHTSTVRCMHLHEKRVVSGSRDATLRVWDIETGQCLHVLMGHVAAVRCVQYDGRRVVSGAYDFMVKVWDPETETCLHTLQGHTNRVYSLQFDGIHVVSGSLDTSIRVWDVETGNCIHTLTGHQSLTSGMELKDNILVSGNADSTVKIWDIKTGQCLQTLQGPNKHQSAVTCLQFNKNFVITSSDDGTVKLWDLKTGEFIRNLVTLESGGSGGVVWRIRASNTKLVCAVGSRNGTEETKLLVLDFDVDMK
# TEAD-YAP block: TEAD-YAP interaction inhibition; hit rate 1.4% among 640,000; HEK-TIYL cells, TEAD-Gal4/YAP UAS-luciferase luminescence; AID 1259422; inhibition, % at 9.12 µM; in the data active means inhibition above about 32%
# MITF inh: human MITF inhibition, primary screen. O75030. inhibition, % at 2.6 µM. AlphaScreen MITF homodimerization, bead proximity signal. hit rate 0.91% among 650,000; in the data active means inhibition above about 50%
# GPR151 activ: activators of human GPR151 | PathHunter beta-arrestin GPR151 cells, luminescence | activation, % at 11.2 µM | hit rate 1% among 650,000 | AID 1508602; in the data active means activation above about 4.9%
# Numbers stand for hits; - = inactive; ! = not active in a repeat. This is a sample that favours compounds with a hit; in the whole collection about 3.4% have one here.
SMILES,FBW7 activator,TEAD-YAP block,MITF inh,GPR151 activ
Cc1ccc(NS(=O)(=O)c2ccc(NC(=O)N3CCCC3)cc2)cc1Cl,-,-,-,-
Cc1onc(-c2ccccc2)c1C(=O)NC1=NCCS1,-,-,-,-
COc1ccc(C)cc1NC(=O)CNC(=O)c1nn(-c2ccc(OC)c(OC)c2)c(=O)c2ccccc12,-,34.5,-,-
O=C(Nc1ccc(Oc2ccccc2)cc1)c1ccc(F)c(S(=O)(=O)NCc2ccccc2Cl)c1,-,41,-,-
COc1ccc(-c2cnc3c(n2)[nH]c(=O)n3Cc2cccnc2)cc1,-,-,-,-
Cc1ccc(C(=O)Nc2ncc([N+](=O)[O-])s2)cc1,-,82,-,-
COc1cc2ccccc2cc1C(=O)Nc1nnc(C2CCCO2)o1 (stereo not drawn),-,-,-,-
COc1ccc(-n2nc(C(=O)NCC(=O)Nc3cc(OC)c(OC)c(OC)c3)c3ccccc3c2=O)cc1Cl,-,49.9,-,-
O=C(/C=C/c1cccs1)Nc1ccc(Cl)c2ncsc12,-,87,-,-
COc1ccc(CC(=O)c2ccc(O)cc2O)cc1,-,34.1!,-,-
Cc1cccc(CN2CCN(C3CCCCCC3)CC2)c1,-,-,-,-
Cc1ccc(C(=O)N/C(=C/c2ccc([N+](=O)[O-])cc2)C(=O)N2CCC(C)CC2)cc1,-,-,-,-
O=S(=O)(NCc1ccncc1)c1ccc(Br)s1,-,34,-,-
CCc1c(-c2ccccc2)n(CC(O)c2ccccc2)c2nc3c(c(=O)n(C)c(=O)n3C)n12 (stereo not drawn),-,38.9,-,-
CCC(C)C(=O)N1CCC(C2(CCC(C)C)NC(=O)NC2=O)CC1 (stereo not drawn),-,-,-,-
C(=C\c1nc2ccccc2[nH]1)/c1ccccc1,-,80,-,-
CCCc1ccc(OCC(=O)c2ccc(O)cc2O)cc1,-,85.0,-,-
COc1ccc(/C=C(/C#N)c2nc3ccc(C)cc3[nH]2)cc1[N+](=O)[O-],-,-,-,-
Cc1nc2ccccn2c1-c1nnco1,-,-,-,-
Cc1ccc(NC(=O)CC2(C(=O)O)CCCC2)cc1C,-,-,-,-
COc1ccc(-c2nc(C(N)=O)c3[nH]c(=O)n(-c4cccc(C)c4)c3n2)cc1,-,58,-,-
C/C(CC(=O)Nc1ccccc1C#N)=N\NC(=O)c1ccncc1,1.9,-,-,-
CCC(C(=O)NNC(=O)Nc1cc(C)ccc1OC)c1ccccc1 (stereo not drawn),-,-,-,-
CCCNC(=O)CCC(=O)Nc1ncc(-c2ccc(C)cc2)n1C,-,93.2,-,-
O=C(c1ccc2nc(-c3cccs3)c(-c3cccs3)nc2c1)N1CCOCC1,-,-,-,-
SMILES,FBW7 activator,TEAD-YAP block,MITF inh,GPR151 activ
CC1=NOC(=O)/C1=C\c1cc(Br)c(O)c(Br)c1,-,-,68,-
Cc1ccc(O)c2ncccc12,-,-,-,-
COc1ccc(/C=C\C(=O)Nc2c3c(nn2-c2cccc(Cl)c2)CSC3)cc1OC,-,-,-,-
COc1ncc(-c2cnc3[nH]c(=O)n(CCCO)c3n2)cn1,-,-,-,-
O=C(NCc1ccccc1)c1nnc(Cc2cccc(Cl)c2)o1,-,-,-,-
Nc1nc(NCc2cccc(C(F)(F)F)c2)cc(Nc2nccc3ccccc23)n1,-,-,-,-
CCn1cc(Br)c(C(=O)Nc2cccc(F)c2)n1,-,-,-,-
O=C(NCCn1cc(SCC(=O)N2CCOCC2)c2ccccc21)c1ccc(F)cc1,-,32,-,-
N=C(N)c1ccc(N)cc1,-,-,-,-
OCc1cccc(-c2cnn3c(NCc4ccccn4)ccnc23)c1,-,77,-,-
Cn1cc(-c2ccc3cnc(Nc4ccc(C(=O)N5CCOCC5)cc4)nc3c2)cn1,-,71,-,-
Oc1ccc(CCNc2nc(Nc3ncccn3)nc3c2ncn3-c2ccccc2)cc1,-,-,-,-
FC(F)(F)C1=Nc2cccc3cccc(c23)N1,-,-,114,-
Cc1ccc(N=Cc2ccc(O)c(O)c2O)cc1F,-,-,69.0,-
CC(=O)Nc1cc2ccccc2oc1=O,-,-,-,-
Cc1ccc(-c2csc3ncc(C(=O)N4CCCC4)c(=O)n23)cc1,-,-,-,-
O=C(N/N=C/c1cccc(Cl)c1)c1cccs1,-,-,-,-
O=C1NC(=S)NC(=O)C1=Cc1cccc(OCc2ccc(C(=O)O)cc2)c1,-,-,-,-
CC1CN(C2CCN(Cc3cc(Br)ccc3O)CC2)CC(C)O1 (stereo not drawn),-,-,70.5,-
O=C(CNCc1ccccc1)Nc1ccc(C(=O)N2CCCC2)cc1,-,44,-,-
O=C(N/N=C/c1cccc(O)c1O)c1cc(O)cc(O)c1,-,-,60.6,-
CCOc1ccc(-c2n[nH]c3c2C(c2cc(OC)ccc2OC)NC3=O)cc1 (stereo not drawn),-,51,-,-
CC(C)N1C/C(=C/c2cccnc2)C(=O)/C(=C/c2cccnc2)C1,-,52,-,-
Cc1ccc(-c2csc3nc[nH]c(=O)c23)cc1,-,-,-,-
Cc1c(C(=O)Nc2c3c(nn2-c2ccccc2)CSC3)cccc1[N+](=O)[O-],-,-,-,-
SMILES,FBW7 activator,TEAD-YAP block,MITF inh,GPR151 activ
COc1ccc(-n2nc3c(c2NC(=O)c2cc([N+](=O)[O-])ccc2Cl)CSC3)cc1,-,61,-,-
Nn1c(-c2cccc(Cl)c2)nc2ccccc2c1=O,-,-,-,-
CC(=O)N1CCc2c(sc(NC(=O)c3ccc(Br)cc3)c2C#N)C1,-,41.3,-,-
COc1ccc(-c2cn3cc(-c4ccccc4)nc3n2C)cc1,-,97,-,-
COc1cccc(N2CCN(c3cc(C)nc4ncnn34)CC2)c1,-,-,-,-
COc1cccc(-n2nc(C(=O)N3CCN(c4ccc(F)cc4)CC3)c3ccccc3c2=O)c1,-,-,-,-
Fc1cccc(-c2cnc3ccc(NCCc4cccnc4)nn23)c1,-,65,-,-
Cc1cc2c(=O)n(CC(=O)NCCN(C)C)cnc2s1,-,-,-,-
O=C(O)/C=C/c1ccc(O)c(O)c1,-,-,-,-
CC(=O)Oc1ccc2cc(NC(=O)c3cccc(C)c3)c(=O)oc2c1,-,38,-,-
Cc1ccn2cc(-c3ccccc3)nc2c1,-,77.5,-,-
CCOC(=O)c1c(Cl)ccc2cnc(Nc3ccc(-n4cnc(N5CCOCC5)n4)cc3)nc12,-,59,-,-
CSc1ccc(NC(=O)Nc2cccn(Cc3ccc(C)cc3)c2=O)cc1,-,33,-,-
COC(=O)C1=C(C)Nc2nnnn2C1c1cccc(O)c1 (stereo not drawn),-,-,-,-
Cc1ccc(OCC(=O)N/N=C/c2cc([N+](=O)[O-])ccc2F)cc1,-,60,-,-
O=C(O)c1cccnc1Nc1ccc([N+](=O)[O-])cc1,-,35.9,-,-
Cc1cc2cc3c(N)c(C(=O)Nc4nc(C)c(C)s4)sc3nc2cc1C,46,-,-,-
Cc1ccc(N2CC(=O)Nc3ccccc3S2(=O)=O)cc1,-,-,-,-

# Screening results: PubChem BioAssay, The Scripps Research Institute Molecular Screening Center
